# Results filed as inconclusive are left out. Activity calls are given as the source filed them. Rule for the calls, unless noted: active = hit-call score of the fitted dose curve at least 0.9, where 1 is the maximum; inactive = score below 0.9.
# Key:
# [1] = CCTE_Shafer_MEA_dev_per_burst_spike_percent: CCTE's Neural Network Formation Assay for Percent of Spikes in a Burst, Shafer Lab (AID 2284032);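 note: fitted as a decrease in burst spike percentage below DMSO baseline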
# Summary of the method: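 Value is trapezoidal AUC over recordings on days 5, 7, 9 and 12 of the well-mean fraction of spikes falling in single-electrode bursts; rat cortical cultures exposed continuously from plating, treatment renewed DIV 5 and 9, fitted downward against DMSO.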
# [2] = CCTE_Shafer_MEA_dev_active_electrodes_number: CCTE's Neural Network Formation Assay for Number of Active Electrodes, Shafer Lab (AID 2284040; active = hit-call score of the fitted dose curve at least 0.9, where 1 is the maximum;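 note: potency for loss of active electrodes versus DMSO so lower counts are hits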)
# Summary of the method: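 Developing rat cortical networks on MEAs, exposed DIV 0–12. Value is the AUC of active-electrode counts (≥5 spikes/min) from days 5, 7, 9, 12, relative to DMSO.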
# [3] = CCTE_Shafer_MEA_dev_per_burst_interspike_interval: CCTE's Neural Network Formation Assay for Burst Interspike Interval, Shafer Lab (AID 2284044);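 note: potency for a decrease of within-burst interspike interval below DMSO level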
# Summary of the method: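 Primary rat cortical neurons on 48-well MEA plates, exposed from day 0 through day 12, treatment renewed at DIV 5 and 9. Within-burst interspike interval recorded days 5, 7, 9, 12, well-averaged, summarised as AUC; negative fit versus DMSO.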
# [4] = CCTE_Shafer_MEA_dev_burst_duration_mean: CCTE's Neural Network Formation Assay for Mean Burst Duration, Shafer Lab (AID 2284045)
# Summary of the method: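 Mean single-electrode burst duration (first to last spike), averaged over bursting electrodes per well, then integrated as area-under-curve across recordings at days 5, 7, 9 and 12. Rat cortical cultures on MEAs, compound present from plating, refreshed at feeds.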
# [5] = CCTE_Shafer_MEA_dev_interburst_interval_mean: CCTE's Neural Network Formation Assay for Mean Interburst Interval, Shafer Lab (AID 2284046);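 note: well-mean interburst interval of bursting electrodes as AUC over four recording days; curve fitted for decrease in interburst interval relative to DMSO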
# Summary of the method: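 Recordings on days 5, 7, 9 and 12 give well-mean interburst interval across actively bursting electrodes, summarized as area under the curve. Cultures: rat cortical neurons, continuous exposure from day 0, compound renewed at feeds; decrease analyzed versus DMSO.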
# [6] = CCTE_Shafer_MEA_dev_inter_network_spike_interval_mean: CCTE's Neural Network Formation Assay for Mean Inter-network Spike Interval, Shafer Lab (AID 2284047)
# Summary of the method: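 Primary rat cortical neurons on 16-electrode MEA wells, exposed from plating day 0 through DIV 12, compound renewed at DIV 5 and 9 media changes. Mean interval between network-spike peaks recorded DIV 5, 7, 9, 12; collapsed as trapezoidal AUC, fitted downward versus DMSO.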
# [7] = CCTE_Shafer_MEA_dev_network_spike_number: CCTE's Neural Network Formation Assay for Number of Network Spikes, Shafer Lab (AID 2284048);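 note: synchronized bursts across electrodes counted on days 5 7 9 12 and integrated as AUC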
# Summary of the method: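 Number of network spikes (coordinated firing across electrodes) recorded on days 5, 7, 9 and 12 and summarised as area under the curve. Rat cortical cultures on MEA, continuous compound exposure with full medium/treatment exchange at DIV 5 and 9.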
# [8] = CCTE_Shafer_MEA_dev_network_spike_peak: CCTE's Neural Network Formation Assay for Mean Number of Electrodes in Network Spike, Shafer Lab (AID 2284049);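 note: fitted for loss of signal meaning fewer electrodes in network spikes than DMSO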
# Summary of the method: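 Rat cortical primary culture, 1.5 x 10^5 cells/well, 48-well MEA (16 electrodes/well). Dosing day 0 through DIV 12, full media/compound exchange DIV 5, 9. AxIS adaptive spike detection; AUC over days 5/7/9/12; loss-of-signal vs DMSO.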
# [9] = CCTE_Shafer_MEA_dev_spike_duration_mean: CCTE's Neural Network Formation Assay for Mean Spike Duration, Shafer Lab (AID 2284051);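 note: mean network spike duration pooled as area under curve over DIV 5 to 12 recordings; potency for a decrease in mean network spike duration versus DMSO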
# Summary of the method: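 Primary rat cortical neurons on 16-electrode MEA wells (PEI-coated, laminin in plating drop), exposed from plating through DIV 12 with compound renewed at DIV 5 and 9. Mean network-spike duration recorded DIV 5, 7, 9, 12; trapezoidal AUC across days, DMSO baseline.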
# [10] = CCTE_Shafer_MEA_dev_network_spike_duration_std: CCTE's Neural Network Formation Assay for Standard Deviation of Network Spike Duration, Shafer Lab (AID 2284052);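 note: hits are decreases in network spike duration SD versus DMSO vehicle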
# Summary of the method: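 Primary rat cortical neurons on PEI-coated 16-electrode MEA wells, exposed from plating day 0 through day 12 with compound renewed at DIV 5 and 9. Network spike duration SD recorded on days 5, 7, 9, 12, collapsed as trapezoidal AUC; loss-of-signal fit versus DMSO.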
# [11] = CCTE_Shafer_MEA_dev_per_network_spike_spike_number_mean: CCTE's Neural Network Formation Assay for Mean Number of Spikes in a Network Spike, Shafer Lab (AID 2284053);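 note: fitted as decrease in spikes per network spike relative to DMSO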
# Summary of the method: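 Primary rat cortical neurons on 48-well, 16-electrode MEA plates were exposed from plating to DIV 12, with dosing renewed on DIV 5 and 9. Spikes per network spike (0.05 s peak window) were recorded on DIV 5, 7, 9 and 12 and collapsed as trapezoidal AUC versus DMSO.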
# [12] = CCTE_Shafer_MEA_dev_per_network_spike_spike_percent: CCTE's Neural Network Formation Assay for Percent of Spikes in a Network Spike, Shafer Lab (AID 2284054)
# Summary of the method: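 Metric: fraction of spikes falling in a 0.05 s window at network-spike peaks. Recordings were made on days 5, 7, 9 and 12 and collapsed by trapezoidal AUC. Cultures were rat cortical neurons on MEA plates, dosed continuously from plating, re-dosed at media changes.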
# [13] = CCTE_Shafer_MEA_dev_AB: CCTE's Alamar Blue Assay for Cytotoxicity in the Neural Network Formation Assay, Shafer Lab (AID 2284083; active = hit-call score of the fitted dose curve at least 0.9, where 1 is the maximum;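 note: twelve days of exposure from plating with re-dosing on DIV 5 and 9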)
# Summary of the method: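 Primary rat cortical neurons on PEI-coated 48-well MEA plates, 1.5 x 10^5 cells/well in laminin drop; compound exposure from day 0 of plating for twelve days, renewed at medium changes on DIV 5 and 9. Viability read as resazurin reduction by fluorescence, relative to DMSO.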
# [14] = CCTE_Shafer_MEA_dev_mutual_information_norm: CCTE's Neural Network Formation Assay for Mutual Information Normalization, Shafer Lab (AID 2284091)
# Summary of the method: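 Shared information across electrodes, tracked on days 5, 7, 9 and 12 of network development and collapsed as trapezoidal area under the curve. Rat cortical cultures were treated continuously from plating, with treatment renewed at feeds on DIV 5 and 9; DMSO baseline, negative-direction fit.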
# [15] = CCTE_Shafer_MEA_dev_correlation_coefficient_mean: CCTE's Neural Network Formation Assay for Mean Correlation Coefficient, Shafer Lab (AID 2284093)
# Summary of the method: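 Spontaneous activity recorded on days 5, 7, 9 and 12 post-plating; pairwise spike correlations are averaged across active electrodes and collapsed to an area-under-curve. Rat cortical cultures are dosed from plating through 12 days, with compound renewed at media changes.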
# [16] = IUF_NPC1b_proliferation_BrdU_72hr: Leibniz Research Institute for Environmental Medicine (IUF) 72-hour Neural Progenitor Cell Bromodeoxyuridine (BrdU) Proliferation Assay (NPC1b) (AID 2284207)
# Summary of the method: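 Human fetal cortex-derived (GW 16-19) neural progenitor spheres, 0.25-0.35 mm, one per well in EGF/FGF proliferation medium, exposed to compound for 72 h at 37C, pH 7.2-7.6. BrdU incorporation over the final 16 h read by luminescence ELISA, relative to DMSO.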
# [17] = IUF_NPC1a_proliferation_area_72hr: Leibniz Research Institute for Environmental Medicine (IUF) 72-hour Neural Progenitor Cell Proliferation Area Assay (NPC1a) (AID 2284208)
# Summary of the method: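 Single 0.25–0.35 mm human fetal neural progenitor spheres in proliferation medium with EGF and FGF, exposed 72 h from plating without renewal at 37C, pH 7.2-7.6. Sphere area growth measured by automated phase-contrast imaging, relative to DMSO.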
# [18] = IUF_NPC1_viability_72hr: Viability Assessment at 72 hours in the Leibniz Research Institute for Environmental Medicine (IUF) Neural Progenitor Cell Proliferation Assay (NPC1) (AID 2284209)
# Summary of the method: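 Three-day continuous exposure of human neural progenitor spheres under EGF/FGF-driven proliferation; cell viability scored by alamar blue signal versus DMSO.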
# [19] = CCTE_Mundy_HCI_Cortical_Synap_Neur_Matur_NeuriteSpotCountPerNeuriteLength: CCTE's Synaptogenesis and Neurite Maturation Assay in rat cortical cells for Neurite Spot Count per Neurite Length, Mundy Lab (AID 2284210)
# Summary of the method: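 Synaptophysin spots per unit neurite length, measured by automated imaging of MAP2/synaptophysin/Hoechst-stained neurons. Cultures from rat cortex received chemical at DIV 7 with media change through DIV 12; glial growth arrested by AraC at DIV 5; DMSO baseline.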
# [20] = CCTE_Mundy_HCI_Cortical_Synap_Neur_Matur_BPCount: CCTE's Synaptogenesis and Neurite Maturation Assay in rat cortical cells for Branch Point Count, Mundy Lab (AID 2284211)
# Summary of the method: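 In this multiplexed morphology assay, cortical cells from rat receive chemicals at DIV 7 and are fixed at DIV 12, then immunostained and imaged; branch points are counted, with DMSO as baseline.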
# [21] = CCTE_Mundy_HCI_Cortical_NOG_NeuriteCount: CCTE's Neurite Outgrowth Assay in rat cortical cells for Neurite Count, Mundy Lab (AID 2284212);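 note: cells fixed about two days after chemical exposure began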
# Summary of the method: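 Rat cortical primary cells; compound added 2 h post-plating, 1/10 dilution of working solution. Anti-betaIII-tubulin/AF488 ICC; ArrayScan neurite count vs DMSO.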
# [22] = CCTE_Mundy_HCI_Cortical_NOG_NeuriteLength: CCTE's Neurite Outgrowth Assay in rat cortical cells for Neurite Length, Mundy Lab (AID 2284213)
# Summary of the method: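 First, rat primary cortical cells were plated and, 2 h later, given test chemical as a 1/10 dilution. Finally, βIII-tubulin immunostaining enabled automated imaging of neurite length.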
# [23] = CCTE_Mundy_HCI_Cortical_Synap_Neur_Matur_NeuriteLength: CCTE's Synaptogenesis and Neurite Maturation Assay in rat cortical cells for Neurite Length, Mundy Lab (AID 2284214)
# Summary of the method: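 DMSO-normalised neurite length, from high-content imaging of anti-MAP2-stained rat cortical cells fixed at DIV 12. Glia were suppressed with AraC (DIV 5) before chemical exposure from DIV 7.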
# [24] = CCTE_Mundy_HCI_Cortical_Synap_Neur_Matur_NeuriteSpotCountPerNeuron: CCTE's Synaptogenesis and Neurite Maturation Assay in rat cortical cells for Neurite Spot Count per Neuron Count, Mundy Lab (AID 2284215)
# Summary of the method: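 Rat primary cortical cultures given AraC at DIV 5, dosed from DIV 7 to DIV 12 with media change. Fixed, stained for MAP2, synaptophysin and Hoechst; neurite-associated synaptophysin puncta per neuron quantified by high-content imaging versus DMSO.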
compound,measurement,setting,value
CC(C)O,AC50,[1],10.2 µM (active)
same,AC50,[2],7.59 µM (active)
same,AC50,[3],10.2 µM (active)
same,outcome,[4],inactive
same,outcome,[5],inactive
same,outcome,[6],inactive
same,outcome,[7],inactive
same,AC50,[8],8.39 µM (active)
same,AC50,[9],14.3 µM (active)
same,outcome,[10],inactive
same,AC50,[11],5.31 µM (active)
same,outcome,[12],inactive
same,outcome,[13],inactive
same,outcome,[14],inactive
same,outcome,[15],inactive
same,AC50,[16],91.7 µM (active)
same,outcome,[17],inactive
same,outcome,[18],inactive
same,outcome,[19],inactive
same,outcome,[20],inactive
same,outcome,[21],inactive
same,outcome,[22],inactive
same,outcome,[23],inactive
same,outcome,[24],inactive
